# Counter-ions that a name gives are not always drawn. ± gives the standard deviation of the averaged measurements. The full ranking holds about 3,100 compounds; the median of “mean cytoplasmic OPP incorporation (global translation) relative to DMSO” is about 100, and the lowest 2% start at about 56. Many of the other results were omitted from the sample, so the lowest values are more common in it than they were.
# Test system: U2OS
# Experiment: mean cytoplasmic OPP incorporation (global translation) relative to DMSO (% of DMSO); higher = more protein synthesis
# Conditions: 10 µM; 24 h
# Procedure: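 Primary image-based screen in U2OS cells: compounds at 10 uM for 24 h, then a 1 h o-propargyl-puromycin (OPP) pulse, click labelling, and high-throughput microscopy. Mean cytoplasmic OPP intensity and nuclei count were normalised to DMSO wells within each plate (DMSO = 100) and averaged over triplicate plates.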
row,Compound,mean cytoplasmic OPP incorporation
1,CCCC(CCC)C(=O)NO [Valproic acid hydroxamate],110
2,CCOc1ccccc1OCC1CNCCO1 (stereo not drawn) [Viloxazine hydrochloride],87.8
3,Cc1cnc(NC(=O)Nc2cc(Br)c(C)cc2OC[C@@H]2CNCCO2)cn1,45.6
4,COc1cc(OC)c(NC(=O)Nc2cc(C)on2)cc1Cl,103
5,CC(=O)OCCN1C(=O)c2c(C)nc3ccc(S(=O)(=O)N4CCOCC4)cc3c2C1=O [Ivachtin],105
6,CCOC(=O)C1=CN(Cc2ccccc2)C=C(C(=O)OCC)C1c1ccccc1,99.2
7,Nc1ncn(C2CC(O)C(CO)O2)c(=O)n1 (stereo not drawn) [5-Aza-2-deoxycytidine],94.5
8,"CCCn1c(=O)c2[nH]c(-c3ccccc3)nc2n(CCC)c1=O [1,3-Dipropyl-8-phenylxanthine]",99.1
9,CCCn1c(=O)c(C)cn2nc(N)nc12,104
10,CCCC[C@@H](C=O)NC(=O)OC(C)(C)C,101
11,CC1=C(/C=C/C(C)=C/C=C/C(C)=C/C(=O)O)C(C)(C)CCC1O (stereo not drawn) [4-Hydroxyretinoic acid],101
12,COC(=O)[C@]12CCC(C)(C)C[C@H]1[C@H]1C(=O)C=C3[C@@]4(C)C=C(C#N)C(=O)C(C)(C)[C@@H]4CC[C@@]3(C)[C@]1(C)CC2 [Bardoxolone Methyl],25.6
13,"N[C@@H](Cc1cc(I)c(Oc2ccc(O)cc2)c(I)c1)C(=O)O [3,5-Diiodo-L-thyronine]",103
14,CC(=O)Nc1ccccc1 [Acetanilide (Antifebrin)],102
15,CCN(CC)Cc1ccc2cc(COC(=O)Nc3ccc(C(=O)NO)cc3)ccc2c1 [ITF2357 (Givinostat)],104
16,CC(C)[C@H](C(=O)Nc1ccc(C(=O)NO)cc1)c1ccccc1,53
17,COc1ccc(CN2C(=O)C(=O)c3cc(OC(F)(F)F)ccc32)cc1,102
18,CC(C)Oc1ccc2c(=O)c3cc(C(=O)O)ccc3oc2c1,102
19,O=[N+]([O-])c1ccccc1S(=O)(=O)NCC1CCC(CNCC2CCc3ccccc3C2)CC1 (stereo not drawn) [NTNCB hydrochloride],114
20,CC(C)NCCN(C(C)C)S(=O)(=O)c1ccc(Cl)cc1Cl,95.9
21,O=C1c2c(O)ccc(O)c2C(=O)c2c(NCCNCCO)ccc(NCCNCCO)c21 [Mitoxantrone dihydrochloride],20.9
22,O=C1c2ccccc2C(=O)c2c(NCCc3ccc(O)cc3)ccc(NCCc3ccc(O)cc3)c21,120
23,C[N+](C)([O-])CCNc1ccc(NCC[N+](C)(C)[O-])c2c1C(=O)c1c(O)ccc(O)c1C2=O [Banoxantrone dihydrochloride],87.9
24,CC(C)SC(=N)N [S-Isopropylisothiourea hydrobromide],102
25,CCCS(=O)(=O)c1nc(NC2CC2)cc(-c2ccc3c(ccn3C3CC(C)(C)NC(C)(C)C3)c2)n1,21.1
26,C=C1C(=O)O[C@@H](CCC)[C@@H]1C(=O)O [Butyrolactone 3],100

row,Compound,mean cytoplasmic OPP incorporation
1,C[C@H](NC(=O)[C@@H]1CCCN1C(=O)[C@@H]1CCCN1C(=O)[C@@H](O)[C@H](N)Cc1ccccc1)C(N)=O [Apstatin],101
2,"C[C@H](NC(=O)/C(C#N)=C/c1ccc(O)c(O)c1)c1ccccc1 [Tyrphostin B44, (+) enantiomer]",96
3,C[C@H](NC(=O)/C(C#N)=C/c1cccc(Br)n1)c1ccccc1,56.2 ± 5.9
4,CCC[C@H](NC(=O)/C(C#N)=C/c1cccc(Br)n1)c1ccccc1,27.2
5,O=C(c1ccc(Cl)cc1Cl)n1nnc2ccccc21,111
6,CCCc1cc(C)[nH]c(=O)c1CNC(=O)c1cc(-c2ccnc(N3CCN(C)CC3)c2)cc2c1cnn2C(C)C,112
7,Cc1[nH]c2ccccc2c1CCNCc1ccc(/C=C/C(=O)NO)cc1 [Panobinostat],51.6
8,CC(=O)NCCc1c(Cc2ccccc2)[nH]c2ccccc12 [Luzindole],103
9,O=C(/C=C/c1cccc(S(=O)(=O)Nc2ccccc2)c1)NO [Belinostat (PXD101)],65.5
10,CCCCCCCCCCCCCCCC(=O)C1=C(O)[C@@H](CO)OC1=O,104
11,N[C@H](C(=O)O)[C@H](OCc1ccccc1)C(=O)O (racemic),103
12,CCS(=O)(=O)c1cccc(-c2cc(C(=O)NC3CCN(C)CC3)c(C)c3[nH]c4ncc(C)cc4c23)c1,46.8
13,COc1cc(C(=O)NC(=S)Nc2cccc(NC(=O)c3ccccc3)c2)cc(OC)c1OC,117
14,CN(C)c1nc(N)c(C(=O)Nc2cccnc2)nc1Cl [ACDPP hydrochloride],97.2
15,CN1CCC(c2c(O)cc(O)c3c(=O)cc(-c4ccccc4Cl)oc23)C(O)C1 (stereo not drawn) [Flavopiridol (Alvocidib) HCl],58.4
16,Cc1cc2c(cc1C1(c3ccc(C(=O)O)cn3)CC1)C(C)(C)CCC2(C)C,109
17,COc1cc(NC(C)CCCN)c2ncccc2c1 (stereo not drawn) [Primaquine diphosphate],36.1
18,C/C(=N\NC(=O)C1C(=O)NCC1c1ccccc1)c1cccc(Br)c1 (stereo not drawn),102
19,O=C(O)c1cc(O)ccc1O [Gentisic acid],101
20,CC(=O)N[C@@H](CSCC=C(C)CCC=C(C)CCC=C(C)C)C(=O)O [Acetyl-S-farnesyl-L-cysteine],123
21,OCC1OC(n2cnc3c(NC4CCCC4)nc(Cl)nc32)C(O)C1O (stereo not drawn) [2-Chloro-N6-cyclopentyladenosine],116
22,CCCCCS(=O)(=O)CCCCCCCCCCn1c(-c2ccc(O)cc2)c(C)c2cc(O)ccc21,104
23,O=C(CCCN1C(=O)c2cccc3cccc(c23)C1=O)NO [Nullscript],97.6
24,CCN(CCN(C)C)C(=O)CNCc1cc(C(N)=O)ccn1,96.2
25,O=c1[nH]nc(Sc2ncc([N+](=O)[O-])s2)n1-c1ccc2c(c1)OCCO2,39.7 ± 16
26,O=C1NCCN1c1ncc([N+](=O)[O-])s1 [Niridazole],94.7

row,Compound,mean cytoplasmic OPP incorporation
1,C[C@H](CCC(=O)NCCS(=O)(=O)O)[C@H]1CC[C@H]2[C@@H]3CC[C@@H]4C[C@H](O)CC[C@]4(C)[C@H]3C[C@H](O)[C@]12C [Taurodeoxycholic acid],99.3
2,O=C(NCCCN1CCC2(CC1)OCc1ccccc12)[C@H]1CCCN1Cc1ccccc1,108
3,CCCCC[C@H](O)/C=C/[C@@H]1[C@H]2C/C(=C/CCCC(=O)O)C[C@H]2C[C@H]1O [Carbacyclin],101
4,Nc1nc(NCCc2ccc(O)cc2)nc2nc(-c3ccco3)nn12,99.2
5,Cc1cc(C)c(N(Cc2ccccc2)S(=O)(=O)c2ccc(OCCNC(=O)c3cc4ccccc4o3)cc2)c(C(=O)NO)c1,103
6,CN(C)Cc1c(C(=O)NCCOc2ccc(C(=O)NO)cc2)oc2ccccc12,56
7,COc1cc(C(=O)NCc2ccc(OCCN(C)C)cc2)cc(OC)c1OC [Trimethobenzamide hydrochloride],102
8,"O=C(O)COc1ccc(OCCNC[C@H](O)COc2ccccc2)cc1 [ICI 215,001 hydrochloride]",100
9,CCCCn1c(=O)c2[nH]c(C34CC5CC(CC3C5)C4)nc2n(CCCO)c1=O,117
10,CCC(CC)[C@H](NC(C)=O)[C@@H]1[C@H](O)[C@@H](C(=O)O)C[C@H]1NC(=N)N [Peramivir  Trihydrate],99.4
11,c1ccc2sc(N3CCN(Cc4ccc5c(c4)OCO5)CC3)nc2c1 [2-[1-(4-Piperonyl)piperazinyl]benzothiazole],105
12,Cc1cc(/C=C/c2ccc3cc(N(C)C)ccc3[n+]2C)c(C)n1-c1ccccc1 [Pyrvinium pamoate],22
13,CNCCCCOc1ccccc1Cc1ccccc1 [Bifemelane hydrochloride],107
14,"O=Cc1c2[nH]c3ccccc3c2cc2[nH]c3ccccc3c12 [6-Formylindolo [3,2-B] carbazole]",92.9
15,COc1ccc2[nH]cc(CCNC(C)=O)c2c1 [Melatonin],103 ± 4.6
16,COc1ccc(C(=O)NCc2ccc(OCCN(C)C)cc2)cc1OC [Itopride],89.3
17,COc1ccc(OC)c(C(O)CNC(=O)CN)c1 (stereo not drawn) [Midodrine hydrochloride],48.8
18,CC(C)[C@H](N)C(=O)N[C@H](C(=O)N[C@H](C(=O)O)C(C)C)C(C)C,114
19,O=C(/C=C/C#Cc1cccc(NS(=O)(=O)c2ccccc2)c1)NO [Oxamflatin],105
20,COc1cccc2c1C(=O)c1c(O)c3c(c(O)c1C2=O)C[C@@](O)(C(=O)CO)C[C@@H]3O[C@H]1C[C@H](N)[C@@H](O)[C@H](C)O1 [Epirubicin HCl],59.5
21,CC(=O)[C@]1(O)Cc2c(O)c3c(c(O)c2[C@@H](O[C@H]2C[C@H](N)[C@H](O)[C@H](C)O2)C1)C(=O)c1ccccc1C3=O [Idarubicin HCl],60.3
22,COc1cccc2c1C(=O)c1c(O)c3c(c(O)c1C2=O)C[C@@](O)(C(C)=O)C[C@@H]3O[C@H]1C[C@H](N)[C@H](O)[C@H](C)O1 [Daunorubicin hydrochloride],40.7
23,COc1cccc2c1C(=O)c1c(O)c3c(c(O)c1C2=O)C[C@@](O)(C(=O)CO)C[C@@H]3O[C@H]1C[C@H](N)[C@H](O)[C@H](C)O1 [Doxorubicin (Adriamycin)],67.1
24,COc1cccc2c1C(=O)c1c(O)c3c(c(O)c1C2=O)C[C@@](O)(C(=O)CO)C[C@@H]3O[C@H]1C[C@H](N)[C@H](O)[C@H](C)O1 [Doxorubicin hydrochloride],54.8 ± 17
25,COc1cccc2c1C(=O)c1c(O)c3c(c(O)c1C2=O)C[C@@](O)(C(=O)CO)C[C@@H]3O[C@H]1C[C@H](N)[C@H](O[C@@H]2CCCCO2)[C@H](C)O1 [Pirarubicin],59.9
26,COc1cccc2c1C(=O)c1c(O)c3c(c(O)c1C2=O)C[C@@](O)(C(C)=O)C[C@@H]3O[C@H]1C[C@H](N)[C@H](O)[C@H](C)O1 [Daunorubicin HCl (Daunomycin HCl)],59.9
